A selection: hits, their analogues and other compounds. The true share with any hit is near 19%.
S-ASM inh: Inhibitors of Secretory Acid Sphingomyelinase (S-ASM): qHTS. hit rate 0.006% among 340,000. Sphingomyelin phosphodiesterase (Homo sapiens), P17405. AID 504937, 2011. placental ASM, HMU-PC fluorogenic substrate, 60 min. Potency, µM (series often up to 57.5 µM), for the others: at the highest dose activity change, negative = inhibition, usual class: inhibitors; further: potency means the concentration at half of the fitted maximal effect
Target sequence (P17405 47-631 limits assumed): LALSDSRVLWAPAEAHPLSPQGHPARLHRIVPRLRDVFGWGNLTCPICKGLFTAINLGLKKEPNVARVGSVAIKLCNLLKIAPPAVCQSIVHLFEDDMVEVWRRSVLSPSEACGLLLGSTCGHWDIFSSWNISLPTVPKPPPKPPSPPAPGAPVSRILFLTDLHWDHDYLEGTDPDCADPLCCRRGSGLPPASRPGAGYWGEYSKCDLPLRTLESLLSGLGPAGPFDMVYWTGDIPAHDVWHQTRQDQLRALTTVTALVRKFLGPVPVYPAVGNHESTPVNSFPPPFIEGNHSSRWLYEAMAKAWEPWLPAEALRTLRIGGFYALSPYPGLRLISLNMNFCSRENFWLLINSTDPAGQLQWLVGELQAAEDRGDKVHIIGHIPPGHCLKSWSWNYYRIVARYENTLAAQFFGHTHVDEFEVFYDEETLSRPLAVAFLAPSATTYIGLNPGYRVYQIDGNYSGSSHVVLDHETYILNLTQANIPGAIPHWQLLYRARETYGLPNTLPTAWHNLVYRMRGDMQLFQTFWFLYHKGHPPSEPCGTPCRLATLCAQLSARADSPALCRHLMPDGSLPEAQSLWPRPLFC
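HMU-PC0 cleavage (9 uM final) by human placental ASM, 60 min at 37 °C following 10 min compound exposure at RT; stopped at pH 10, fluorescence Ex 386/Em 447 nm.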
TDP1 cell CPT: qHTS for Inhibitors of human tyrosyl-DNA phosphodiesterase 1 (TDP1): qHTS in cells in presence of CPT | hit rate 12% among 420,000 | AID 686979, 2013 | Potency, µM (doses to about 46.2 µM), without a hit: top-dose activity change, negative = growth inhibition, usual class: inhibitors | chicken DT40 Tdp1-/-;hTDP1 cells + 20 nM CPT, ATP luminescence, 48 h; further: potency means the concentration at half of the fitted maximal effect; on the % scale 0 is the no-effect control and ±100 the full control effect; nearly all actives have a fitted effect of over 55% in size
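Chicken DT40 Tdp1-/- cells stably complemented with human TDP1 were seeded at 400 cells/well in medium containing 20 nM camptothecin, exposed to pin-transferred compounds, and grown at 37 °C for at least 48 hr. Viability was read as ATP luminescence.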
HepG2 tox: qHTS for Inhibitors of TGF-b: Cytotox Counterscreen. HepG2 CAGA-GFP viability, ATP luminescence, 18 h. Potency, µM (highest dose often 46.1 µM), for inactives: at the top dose activity change, negative = cytotoxicity, actives largely listed as cytotoxic. hit rate 0.76% among 410,000. AID 588856, 2011; further: potency means the concentration at half of the fitted maximal effect
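HepG2 CAGA-GFP cells (1000/well, DMEM with 1% FBS) received compound, then TGF-beta at 500 pg/mL final, and were incubated 18 hours at 37 degrees C. Viability was read by CellTiter-Glo luminescence. Media-only wells were set as complete cell-killing and DMSO as no toxicity.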
IL-1B inflam inh: qHTS for Inhibitors of Inflammasome Signaling: IL-1-beta AlphaLISA Primary Screen; THP-1 LPS/ATP IL-1B secretion, AlphaLISA, 16 h; active compounds read low; activity change, % at 57.5 µM; hit rate 4.7% among 360,000; in the data active means activity change below about -50%; inconclusive means mostly about -30% to -49%; further: on the % scale 0 is the no-effect control and ±100 the full control effect
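Secreted IL-1B measured by AlphaLISA bead assay after 16 h compound exposure of THP-1 cells; compounds (final up to 57.5 uM) added 1 h before LPS (250 ng/mL) and ATP (1.25 mM) stimulation; lower signal means less secretion.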
TGFb SMAD3 inh: qHTS for Inhibitors of TGF-b | HepG2 CAGA-GFP TGF-b/SMAD3 reporter, GFP fluorescence, 18 h; TGF-beta stimulated, 500 pg/mL final | Potency, µM (doses to about 46.1 µM), without a hit: top-dose activity, negative = inhibition, actives largely listed as inhibitors | hit rate 1.2% among 410,000 | AID 588855, 2011; further: potency means the concentration at half of the fitted maximal effect; on the % scale 0 is the no-effect control and ±100 the full control effect; nearly all actives have a fitted effect of over 65% in size
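HEPG2 CAGA-GFP cells (1000/well, DMEM with 1% FBS) were pre-incubated 2 h at 37 degrees C, given compound by pin tool, then stimulated with TGF-beta at 500 pg/mL final for 18 h before per-cell GFP fluorescence imaging.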
TDP1 cell noCPT: qHTS for Inhibitors of human tyrosyl-DNA phosphodiesterase 1 (TDP1): qHTS in cells in absence of CPT. DT40 Tdp1-/- hTDP1 cells, no CPT, ATP luminescence, 48 h. Potency, µM (doses to about 46.2 µM), without a hit: at the top dose activity change, negative = growth inhibition, most hits filed as inhibitors. hit rate 15% among 420,000. AID 686978, 2013; further: potency means the concentration at half of the fitted maximal effect; on the % scale 0 is the no-effect control and ±100 the full control effect; nearly all actives have a fitted effect of over 55% in size
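Seeded 400 DT40-hTDP1 cells/well (vehicle DMSO, no 20 nM CPT); pinned compounds; ≥48 hr at 37 °C; CellTiter-Glo luminescence as viability measure.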
An asterisk follows results filed as active; i = inactive; ? = inconclusive; . = no result shown. Unless noted, the call rests on the fitted dose curve; in most records, active means well fitted curve in the direction sought with a large enough effect; inconclusive means small, poorly fitted or top-dose-only effect, or another doubt; inactive means no such curve, though single readings can be large; an effect the other way counts as inactive or inconclusive.

SMILES | S-ASM inh | TDP1 cell CPT | HepG2 tox | IL-1B inflam inh | TGFb SMAD3 inh | TDP1 cell noCPT
CCOc1ccc(NC(=O)CCS(=O)(=O)c2ccc3c(c2)n(C)c(=O)c(=O)n3C)cc1 | . | 16% | 0% | . | . | 4%
COc1ccc(N(CC(=O)NCCSCc2ccccc2Cl)S(C)(=O)=O)cc1Cl | 1% | 12µM* | -26% | 0 | -17% | ?
COc1ccc(C(=O)Nc2cccc3c2CCCC3)cc1 | 3% | 10µM* | -37% | 4 | -10% | 5.8µM*
COc1ccccc1N1CCN(C(=O)C2CCCN(S(=O)(=O)c3ccc(C)cc3)C2)CC1 (stereo not given) | -1% | 16µM* | -48% | -26 | ? | 10µM*
O=C(O)c1ccccc1CSC1=NCCS1 | 2% | -9% | 1% | 7 | -1% | -1%
O=[N+]([O-])/C(C(Cl)=C(Cl)Cl)=C(/Sc1ccccc1)N1CCCCC1 | -9% | ? | 2% | -89* | -33% | 13µM*
CCCCCN(C(=O)CCC(=O)OCC(=O)N1CCCCC1)c1c(N)n(CCCC)c(=O)[nH]c1=O | 0% | 4% | 3% | -1 | -1% | -4%
CC12CCC(=O)C=C1CCC1C2CCC2(C)C1CC1C3C(=O)N(Cc4ccccc4)C(=O)C3CC(=O)C12 (stereo not given) | -2% | 23µM* | 7% | -13 | 0% | 26µM*
CC1=C(C(=O)N2CCCCCC2)CC(CC(=O)NCCN2CCOCC2)C(=O)N1CCCN1CCCC1=O (stereo not given) | . | -2% | . | . | . | 1%
O=Nc1c(O)n(Cc2cccc(Cl)c2)c2ccccc12 | -4% | 1% | -55% | -68* | -29% | -28%
COc1ccc(Nc2cc(C(=O)NCCCN(C)C3CCCCC3)c3ccccc3n2)cc1 | . | 15µM* | -29% | . | -5% | 21µM*
Cc1c(/C(O)=C2\C(=O)C(=O)N(CCCN(C)C)C2c2ccco2)cnn1-c1ccccc1 (stereo not given) | 0% | -10% | -3% | -9 | -13% | 0%
CCN(CC(=O)Nc1ccc2c(c1)CCC2)Cc1nc2ccccc2c(=O)[nH]1 | -25% | 3.7µM* | -33% | 4 | 12% | 8.2µM*
CN(C(=O)COC(=O)Cn1cnc2ccccc21)C1CCCCC1 | 2% | -28% | 10% | 12 | -4% | -26%
Cc1nnc(SCC(=O)N(C2CCCCC2)C2CCS(=O)(=O)C2)n1C (stereo not given) | 3% | -20% | 2% | 24 | 19% | 5%
Cc1ccccc1NC(=S)N(Cc1cccs1)C1CCCCC1 | -1% | -29% | -14% | -3 | -17% | 9.2µM*
Cc1ccc(CNC(=O)CN2C(=O)C3(SCC(=O)N3c3ccc(F)cc3)c3ccccc32)cc1 (stereo not given) | . | ? | -10% | . | -1% | ?
NC(=S)N/N=C\c1ccc(-c2cccc(Cl)c2Cl)o1 | 6% | 5.2µM* | -10% | 0 | ? | 4.6µM*
Cc1ccc(CNC(=O)c2cc(-c3ccc(Cl)cc3)on2)cc1 | . | 1% | 1% | . | 2% | -7%
Cc1cccc2sc(NC(=O)C3CCN(S(=O)(=O)c4cc([N+](=O)[O-])ccc4Cl)CC3)nc12 | -10% | 18µM* | -16% | -76* | -20% | 16µM*

Assay outcomes deposited in PubChem BioAssay by National Center for Advancing Translational Sciences (NCATS).
